The panel holds about 83,000 compounds, 20% with a hit somewhere; the sample as a whole holds those more often.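 A percent growth of 40 corresponds to 60% growth inhibition; 0 means no net growth; -100 means all cells died. Active threshold: below 10.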 Values without a mark were called inactive. Active and inactive are the calls of the source.
Experiments:
Assay in all cases: NCI-60 one-dose screen, 48 h (100 = growth as untreated, 0 = no growth, -100 = all killed)
Settings in all cases: 10 µM unless noted
HCT-15 colon = tested on: HCT-15 colon
HT29 colon = tested on: HT29 colon
SNB-75 CNS = tested on: SNB-75 CNS
SNB-19 CNS = tested on: SNB-19 CNS
U251 CNS = tested on: U251 CNS
PC-3 prostate = tested on: PC-3 prostate
SK-MEL-5 melanoma = tested on: SK-MEL-5 melanoma
UACC-62 melanoma = tested on: UACC-62 melanoma
LOX IMVI melanoma = tested on: LOX IMVI melanoma
SK-MEL-28 melanoma = tested on: SK-MEL-28 melanoma

Row | Compound | growth (HCT-15 colon) | growth (HT29 colon) | growth (SNB-75 CNS) | growth (SNB-19 CNS) | growth (U251 CNS) | growth (PC-3 prostate) | growth (SK-MEL-5 melanoma) | growth (UACC-62 melanoma) | growth (LOX IMVI melanoma) | growth (SK-MEL-28 melanoma)
1 | O=[N+]([O-])/C(=C/C=C/c1ccccc1)c1ccccc1 | 10.8% | 26.9% | 57.3% | 85.9% | 37.2% | 43.6% | 82.4% | 70.5% | -0.767% (active) | 12.6%
2 | COc1cc(-c2csc(NC(=O)c3cc(-n4cnc(C)c4)cc(C(F)(F)F)c3)n2)cc(OC)c1OC | 39.5% | 52.6% | 78.6% | 62.2% | 56.9% | 37.3% | 51% | 44.1% | 53.9% | 78.9%
3 | N#CC1C=CN(CC(N)=O)c2ccc3cccnc3c21 (stereo not given) | 96.2% | 88.3% | 87.2% | 96.1% | 91.7% | 84.2% | 96.5% | 96.9% | 97.5% | 104%
4 | COC(=O)c1c2c(c[n+]([O-])c1C)C(=O)C(NCc1ccccc1)=CC2=O | -60.1% (active) | -0.488% (active) | -97.9% (active) | -23.8% (active) | -57.4% (active) | -11.1% (active) | -97% (active) | -78.5% (active) | -30.1% (active) | -29.3% (active)
5 | COc1ccc2cc(C(=O)c3coc4ccc(O)cc34)ccc2c1 | 103% | 95.6% | 101% | 104% | 103% | 95.5% | 99.5% | 98.7% | 97.4% | 111%
6 | CC1=Nc2cnc(Nc3ccc(OCCN4CCCCC4)cc3)nc2Nc2ccccc21 | 27.8% | 50.6% | 9.67% (active) | 87.8% | 76.6% | 48.7% | 69.2% | 85.7% | 47.6% | 99.3%
7 | COc1ccc2[nH]cc(-c3nc(-c4cn(C)c5c(Cl)nccc45)cs3)c2c1 | 0.0691% (active) | 9.12% (active) | 61.6% | 79.2% | 16.3% | 23.4% | 34.5% | 43.8% | 21% | 46%
8 | CC(=O)N(N=Nc1ccccc1)c1cccc2ccccc12 | 17.1% | 35.2% | 129% | 106% | 81.7% | 68.1% | 84.3% | 75.3% | 76.5% | 100%
9 | COc1ccc2c(c1)[n+]([O-])c(C(=O)/C=C/C=C(\Cl)c1cc(OC)c(OC)c(OC)c1)c(C)[n+]2[O-] | 95.4% | 101% | -26% (active) | 55.9% | 8.58% (active) | 93% | 121% | 68.2% | 41.7% | 99.1%
10 | CCNc1cc(-c2cccc(OC(F)(F)F)c2)nc2ccc(N3CCCC3)cc12 | 4.85% (active) | 4.79% (active) | 82.3% | 27% | -68.3% (active) | 15.1% | -64.3% (active) | 50.7% | 11.3% | 30.6%
11 | CN(CCOc1ccc(C#N)cc1)CCOc1ccc(C#N)cc1 | 85.8% | 88.7% | 83.4% | 44.5% | 78% | 71.7% | 6.74% (active) | 73.4% | 84.9% | 94.9%
12 | Nc1ncnc2c1N=C(c1ccc3c(c1)OCO3)CC(c1ccc([N+](=O)[O-])cc1)N2 (stereo not given) | 77% | 86.6% | 59.5% | 86.6% | 86.8% | 47% | 70.3% | 64.8% | 75.5% | 110%
13 | COc1ccc(C(=O)Nc2ncc(Cc3cccc(Cl)c3)s2)cc1OC | 23.4% | 9.89% (active) | 19.8% | 34.2% | 28.4% | 27.4% | -25.9% (active) | 10.6% | 7.25% (active) | 10.9%
14 | Cc1ccc(Sc2oc(-c3ccc(C)cc3)nc2[P+](c2ccccc2)(c2ccccc2)c2ccccc2)cc1 | 0.625% (active) | 1.95% (active) | -23.6% (active) | 14% | 12.9% | 5.64% (active) | -97.7% (active) | -38.1% (active) | -69.3% (active) | 17%
15 | CN(C)CCCC1(c2ccc(F)cc2)OCc2cc(-c3cccc4[nH]ccc34)ccc21 (stereo not given) | 7.57% (active) | -31.3% (active) | 11.4% | 51.9% | -24.1% (active) | 28.6% | -84.1% (active) | 37.5% | -92.1% (active) | -86% (active)
16 | O=[N+]([O-])C1C(c2ccccc2)C12c1ccccc1-c1ccccc12 (stereo not given) | 17.5% | -13.4% (active) | 29% | 43.3% | -15.2% (active) | 12.2% | -16.5% (active) | 17.8% | -44.4% (active) | 49.2%
17 | O=CC1(C2(C=O)c3ccccc3-c3ccccc32)c2ccccc2-c2ccccc21 | -36.4% (active) | -53.9% (active) | -79.2% (active) | -83% (active) | -63% (active) | -64.5% (active) | -83.7% (active) | -61.5% (active) | -61% (active) | -38.2% (active)
18 | C=C(C)[C@@H]1CC[C@]2(C)[C@H](CC=C3[C@@H]4[C@H](C)[C@@H](C)CC[C@]4(CO)CC[C@]32C)[C@@]1(C)CCCN | -39.1% (active) | -44.5% (active) | 18.5% | 72.3% | -74.3% (active) | 11% | 67.1% | 79.4% | -99% (active) | -35.3% (active)
19 | OCc1cccc(-c2ccc3ncc(-c4nc(NC5CC5)ncc4F)n3c2)c1 | 1.06% (active) | 4.87% (active) | -40.8% (active) | -0.451% (active) | -3.8% (active) | -10.3% (active) | -77.2% (active) | -84.4% (active) | -1.7% (active) | -45.5% (active)
20 | C=CCc1c2c(c(OC)c3ccoc13)C(=O)/C(=C/c1ccccc1OC)O2 | 45.2% | 44.6% | 35.8% | 73% | 46.2% | 55.2% | 98% | 46.4% | 38.3% | 81.1%
21 | O=C1C(Cl)=C(Oc2ccccc2)C(=O)c2ccccc21 | 70.5% | 94.1% | 73.1% | 58.4% | 42.1% | 47.8% | 74.8% | 53% | 85% | 120%
22 | COc1ccc(-c2ccc3cnc4sc(-c5ccc(OC)cc5)nc4c3n2)cc1 | 97.6% | 100% | 85.8% | 98.4% | 94.4% | 70.3% | 85.2% | 98.8% | 87% | 107%
23 | O=C(OCc1ccc2c(Cl)cc(Cl)c(O)c2n1)n1cncn1 | 19.3% | 72.6% | 44.9% | 30.5% | 16.3% | 42.5% | 15.4% | -3.18% (active) | 9.57% (active) | 35.5%
24 | O=C1CC(N2C(=O)/C(=C/C(Cl)=C\c3ccc([N+](=O)[O-])cc3)SC2=S)C(=O)N1c1ccc(Cl)cc1 (stereo not given) | -8.75% (active) | 4.25% (active) | 17.2% | 17.4% | 1.45% (active) | -5.48% (active) | 59.9% | 16.4% | -71.7% (active) | 18.2%
25 | c1ccc(C2=NN[C@H](c3cn(-c4ccccc4)nc3-c3ccccc3)C2)cc1 | 86.5% | 65.2% | -32.7% (active) | 55% | 7.2% (active) | 43.5% | 64% | 90.3% | 24.4% | 50.2%
26 | Cc1ccc2c3c(c(=O)[nH]c2c1)C1(C(C#N)=C(N)O3)c2cc(Br)ccc2-c2ccc(Br)cc21 | 11.4% | -14.7% (active) | -26.8% (active) | -30% (active) | -66.4% (active) | -30.2% (active) | 61.4% | 40.1% | 2.99% (active) | 48.7%
27 | C=C(CNCCc1ccc(O)cc1)[C@@H]1CC[C@]2(CO)CC[C@]3(C)[C@H](CC[C@@H]4[C@@]5(C)CCC(NCCO)C(C)(C)[C@@H]5CC[C@]43C)[C@@H]12 (stereo not given in full) | -80.9% (active) | -44.1% (active) | -97.8% (active) | -73.2% (active) | -83.7% (active) | -20.1% (active) | -94.2% (active) | -80.8% (active) | -84.1% (active) | -92.4% (active)

— PubChem BioAssay (NCI)
